{"source": "PubChem BioAssay (NCATS)", "note": "Inconclusive results are not listed. Activity calls are given as the source filed them. Calls come from the whole dose curve; as a rule, active = well fitted activation curve with a large enough effect; inconclusive = small, poorly fitted or top-dose-only effect; inactive = flat fitted curve, though single readings scatter. Potency is the fitted concentration of half-maximal effect.", "data": [{"biological_target": "Nuclear receptor subfamily 1 group I member 3 (Homo sapiens) (UniProt Q14994)", "sequence (Q14994 whole entry, looked up)": "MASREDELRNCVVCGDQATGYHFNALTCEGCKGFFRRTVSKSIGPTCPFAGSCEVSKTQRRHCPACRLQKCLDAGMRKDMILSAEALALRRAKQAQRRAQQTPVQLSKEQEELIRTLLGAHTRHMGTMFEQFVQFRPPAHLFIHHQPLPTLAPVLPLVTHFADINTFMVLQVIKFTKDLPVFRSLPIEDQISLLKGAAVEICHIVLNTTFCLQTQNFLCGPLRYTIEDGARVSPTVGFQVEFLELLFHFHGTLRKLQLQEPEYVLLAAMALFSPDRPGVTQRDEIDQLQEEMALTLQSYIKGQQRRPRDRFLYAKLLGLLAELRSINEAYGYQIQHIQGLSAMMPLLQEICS", "experiment": "Primary qHTS for agonist of constitutive androstane receptor (CAR) against the NCATS DSHEA and TCM libraries (AID 1794839);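 for activation: HepG2 cells expressing human CAR with a CYP2B6 reporter plus PK11195 antagonist; luciferase reporter luminescence read with ONE-Glo; 0% is about no effect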", "conditions": "CAR agonist reporter cells, qHTS luminescence, CAR antagonist co-added at 0.75 µM; series mostly up to 40 µM; activation: at the top concentration", "how_it_was_run": "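qHTS, agonist mode: HepG2-CYP2B6-hCAR, 2,500 cells/well, 5 h attach; cpds + PK11195 0.75 µM final; 24 h, 37 °C, 5% CO2. Readouts: CellTiter-Fluor (405/540 nm), then ONE-Glo luminescence.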", "values": [{"smiles": "O=C(O[C@@H]1Cc2c(O)cc(O)cc2O[C@@H]1c1ccc(O)c(O)c1)c1cc(O)c(O)c(O)c1", "activation": "-20.4% (inactive)"}, {"smiles": "C=C(C)C1CC=C(C)C(O)C1", "note": "(stereo unspecified)", "activation": "0.122% (inactive)"}, {"smiles": "C=C1C[C@@]23CC[C@H]4[C@@](C)(CCC[C@@]4(C)C(=O)O[C@@H]4O[C@H](CO)[C@@H](O)[C@H](O)[C@H]4O[C@@H]4O[C@H](CO)[C@@H](O)[C@H](O)[C@H]4O)[C@@H]2CC[C@]1(O[C@@H]1O[C@H](CO)[C@@H](O)[C@H](O)[C@H]1O[C@@H]1O[C@H](CO)[C@@H](O)[C@H](O)[C@H]1O)C3", "activation": "3.66% (inactive)"}, {"smiles": "O=C(/C=C/c1ccc(O)c(O)c1)OC1[C@H](O)CC(O)(C(=O)O)C[C@@H]1O", "note": "(stereo partly specified)", "activation": "8.3% (inactive)"}, {"smiles": "O=c1cc(-c2ccc(O)c(O)c2)oc2cc(O[C@@H]3O[C@@H](CO)[C@@H](O)[C@@H](O)[C@H]3O)cc(O)c12", "Potency": "28.2 µM (active)"}, {"smiles": "CCCCCCCC/C=C/CCCCCCCCCC(=O)O", "activation": "-16.7% (inactive)"}]}]}
